Results published in ChEMBL document CHEMBL4513142, “CO-ADD screening of Indiana University - Purdue University Indianapolis (USA) compounds”.
Where “and” joins values, the source holds several entries; their conditions need not be identical. Identical values can stand only once. Measured potencies and affinities stand elsewhere.

These compounds were tested on Staphylococcus aureus. Conditions: Concentration 32 ug.mL-1; ASSAY_TEST Inhibition of Bacterial Growth; detection method Absorption (OD600); MEDIA CAMHB; plate type 384well; NBS; CORNING #3640; time 18 hr.
For `[C-]#[N+]c1ccc(C(=O)NC(Cc2ccccc2F)C(=O)NCCC)cc1` (stereo not given), the Inhibition was 22.89%. In the case of `[C-]#[N+]c1ccc(C(=O)NC(Cc2ccc(F)cc2)C(=O)NCCC)cc1` (stereo not given), the Inhibition is reported as 26.08%. `CCCNC(=O)C(Cc1ccccc1C)NC(=O)c1ccc(C(F)(F)F)cc1` (stereo not given) gave an Inhibition of 28.42%. `CCCNC(=O)C(Cc1ccc(F)cc1)NC(=O)c1ccccc1` (stereo not given) gave an Inhibition of 25.83%. Work on `CCCNC(=O)C(Cc1ccccc1)NC(=O)Cc1ccccc1` (stereo not given) yielded an Inhibition of 29.57%. Compound `[C-]#[N+]c1ccc(C(=O)NC(Cc2ccc(C(F)(F)F)cc2)C(=O)NCCC)cc1` (stereo not given) has an Inhibition of 24.86%. For `[C-]#[N+]c1ccc(C(=O)NC(CC#C)C(=O)NCCC)cc1` (stereo not given), the Inhibition was 27.84%. In the case of `[C-]#[N+]c1ccc(C(=O)NC(CC=C)C(=O)NCCC)cc1` (stereo not given), the Inhibition is reported as 14.2%. `CCCNC(=O)C(Cc1ccccc1)NC(=O)c1ccc(F)cc1` (stereo not given) gave an Inhibition of 30.52%. With `[C-]#[N+]c1ccc(C(=O)NC(CC)C(=O)NCCC)cc1` (stereo not given) the Inhibition was 19.19%.

Same assay, conditions: Concentration 32 ug.mL-1; ASSAY_TEST Inhibition of Bacterial Growth; detection method Absorption (OD600); MEDIA CAMHB; plate type 384well; NBS; CORNING #3640; time 18 hr, 32 ug/mL
`Cc1ccc(C(=O)NC(Cc2ccccc2C#N)C(=O)O)cc1` (stereo not given) was tested, and the Inhibition was 24.12% and 21.1%. `C[C@H](NC(=O)c1ccccc1Cl)C(=O)O` was tested, and the Inhibition was 13.46% and 14.36%. `NC(Cc1ccc(F)c(F)c1)C(=O)O.O=C(O)C(F)(F)F` (stereo not given) was tested, and the Inhibition was 14.42% and 15.4%. With `O=C(N[C@@H](Cc1ccccc1)C(=O)O)C1CCCCC1` the Inhibition was 12.87% and 13.13%. In the case of `COc1cc(C(=O)N[C@@H](CC(C)C)C(=O)O)ccc1O`, the Inhibition is reported as 20.35% and 19.19%. For `NC(Cc1ccc(F)cc1)C(=O)O.O=C(O)C(F)(F)F` (stereo not given), the Inhibition was 15.79% and -3.39%. For `NC(=O)[C@H](Cc1ccccc1)NC(=O)c1c(F)c(F)c(F)c(F)c1F`, the Inhibition was 22.06% and 27.14%. With `CC(C)C[C@H](NC(=O)c1cccnc1)C(N)=O` the Inhibition was 11.42% and -3.35%. In the case of `NC(=O)[C@H](Cc1ccccc1)NC(=O)c1cccnc1`, the Inhibition is reported as 29.26% and 26.43%. In the case of `Cc1ccc(C(=O)NC(Cc2cc(F)c(F)cc2F)C(=O)O)cc1` (stereo not given), the Inhibition is reported as 24.46% and 19.13%. For `CC(C)[C@H](NC(=O)c1cccc(C(F)(F)F)c1)C(=O)O`, the Inhibition was 19.09% and 11.5%. For `O=C(NC(CCCc1ccccc1)C(=O)O)c1cccc2ccccc12` (stereo not given), the Inhibition was 21.08% and 19.14%. In the case of `O=C(NC(Cc1ccc(Cl)nc1)C(=O)O)c1ccccc1` (stereo not given), the Inhibition is reported as 22.85% and 23.42%. `NC(Cc1ccccc1I)C(=O)O.O=C(O)C(F)(F)F` (stereo not given) was tested, and the Inhibition was 9.99% and 15.72%. With `O=C(Cc1cccc(Br)c1)N[C@@H](Cc1ccccc1)C(=O)O` the Inhibition was 8.37% and -0.37%. For `NC(Cc1ccccc1F)C(=O)O.O=C(O)C(F)(F)F` (stereo not given), the Inhibition was 11.55% and 11.5%. In the case of `NC(Cc1cccc(F)c1)C(=O)O.O=C(O)C(F)(F)F` (stereo not given), the Inhibition is reported as 11.07% and 11.98%. `NC(=O)[C@@H]1CCCN1C(=O)c1ccccn1` was tested, and the Inhibition was 30.13% and 31.7%.

The compounds below were run on Escherichia coli. Conditions: Concentration 32 ug.mL-1; ASSAY_TEST Inhibition of Bacterial Growth; detection method Absorption (OD600); MEDIA CAMHB; plate type 384well; NBS; CORNING #3640; time 18 hr.
In the case of `[C-]#[N+]c1ccc(C(=O)NC(Cc2ccccc2F)C(=O)NCCC)cc1` (stereo not given), the Inhibition is reported as 11.79%. For `[C-]#[N+]c1ccc(C(=O)NC(Cc2ccc(F)cc2)C(=O)NCCC)cc1` (stereo not given), the Inhibition was 15%. `CCCNC(=O)C(Cc1ccccc1C)NC(=O)c1ccc(C(F)(F)F)cc1` (stereo not given) showed an Inhibition of 15.38%. In the case of `CCCNC(=O)C(Cc1ccc(F)cc1)NC(=O)c1ccccc1` (stereo not given), the Inhibition is reported as 9.01%. `CCCNC(=O)C(Cc1ccccc1)NC(=O)Cc1ccccc1` (stereo not given) gave an Inhibition of 14.02%. Compound `[C-]#[N+]c1ccc(C(=O)NC(Cc2ccc(C(F)(F)F)cc2)C(=O)NCCC)cc1` (stereo not given) has an Inhibition of 13.88%. `[C-]#[N+]c1ccc(C(=O)NC(CC#C)C(=O)NCCC)cc1` (stereo not given) was tested, and the Inhibition was 17.34%. `[C-]#[N+]c1ccc(C(=O)NC(CC=C)C(=O)NCCC)cc1` (stereo not given) showed an Inhibition of 6.66%. Compound `CCCNC(=O)C(Cc1ccccc1)NC(=O)c1ccc(F)cc1` (stereo not given) has an Inhibition of 11.25%. `[C-]#[N+]c1ccc(C(=O)NC(CC)C(=O)NCCC)cc1` (stereo not given) gave an Inhibition of 3.26%.

Same assay, conditions: Concentration 32 ug.mL-1; ASSAY_TEST Inhibition of Bacterial Growth; detection method Absorption (OD600); MEDIA CAMHB; plate type 384well; NBS; CORNING #3640; time 18 hr, 32 ug/mL
`Cc1ccc(C(=O)NC(Cc2ccccc2C#N)C(=O)O)cc1` (stereo not given) was tested, and the Inhibition was 12.75% and 9.35%. `C[C@H](NC(=O)c1ccccc1Cl)C(=O)O` was tested, and the Inhibition was 2.9% and -3.06%. `NC(Cc1ccc(F)c(F)c1)C(=O)O.O=C(O)C(F)(F)F` (stereo not given) was tested, and the Inhibition was 15.3% and 11.55%. In the case of `O=C(N[C@@H](Cc1ccccc1)C(=O)O)C1CCCCC1`, the Inhibition is reported as 2.23% and -1.68%. With `COc1cc(C(=O)N[C@@H](CC(C)C)C(=O)O)ccc1O` the Inhibition was 10.4% and 9.74%. With `NC(Cc1ccc(F)cc1)C(=O)O.O=C(O)C(F)(F)F` (stereo not given) the Inhibition was 9.45% and 2%. For `NC(=O)[C@H](Cc1ccccc1)NC(=O)c1c(F)c(F)c(F)c(F)c1F`, the Inhibition was 6.54% and 12.4%. For `CC(C)C[C@H](NC(=O)c1cccnc1)C(N)=O`, the Inhibition was -6.61% and -6.83%. In the case of `NC(=O)[C@H](Cc1ccccc1)NC(=O)c1cccnc1`, the Inhibition is reported as 20.31% and 18.99%. With `Cc1ccc(C(=O)NC(Cc2cc(F)c(F)cc2F)C(=O)O)cc1` (stereo not given) the Inhibition was 4.35% and 11.7%. With `CC(C)[C@H](NC(=O)c1cccc(C(F)(F)F)c1)C(=O)O` the Inhibition was 0.57% and -0.75%. In the case of `O=C(NC(Cc1ccc(Cl)nc1)C(=O)O)c1ccccc1` (stereo not given), the Inhibition is reported as 9.12% and 5.81%. With `NC(Cc1ccccc1I)C(=O)O.O=C(O)C(F)(F)F` (stereo not given) the Inhibition was 13.12% and 15.99%. In the case of `O=C(Cc1cccc(Br)c1)N[C@@H](Cc1ccccc1)C(=O)O`, the Inhibition is reported as 5.53% and 8.68%. In the case of `NC(Cc1ccccc1F)C(=O)O.O=C(O)C(F)(F)F` (stereo not given), the Inhibition is reported as 17.44% and 15.69%. In the case of `NC(Cc1cccc(F)c1)C(=O)O.O=C(O)C(F)(F)F` (stereo not given), the Inhibition is reported as 9.03% and 16.34%. In the case of `NC(=O)[C@@H]1CCCN1C(=O)c1ccccn1`, the Inhibition is reported as 20.95% and 16.57%.
